Test results: PubChem BioAssay AID485346 (Sanford-Burnham Center for Chemical Genomics, 2010)
Among all 330,000 compounds or so, about 10,000 (3%) were called active.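 The calls were made as follows: active = inhibition of at least 50% at 8 µM in the primary screen; inactive = the rest.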 The list comes from a sample in which actives are over-represented; it also holds similar structures and randomly drawn compounds.

Target: Protein Mdm4 (Homo sapiens) + E3 ubiquitin-protein ligase Mdm2 (Homo sapiens) (UniProt O15151+Q00987)
Assay: inhibitors of human Mdm2-MdmX association, primary screen, cell-based, luminescence, split luciferase, SaOS-2, uHTS (AID 485346)
Conditions: SaOS-2 split-luciferase Mdm2/MdmX complementation, at 8 µM, active compounds read high

Sequence of Protein Mdm4 (Homo sapiens) + E3 ubiquitin-protein ligase Mdm2 (Homo sapiens) (O15151 whole entry, looked up): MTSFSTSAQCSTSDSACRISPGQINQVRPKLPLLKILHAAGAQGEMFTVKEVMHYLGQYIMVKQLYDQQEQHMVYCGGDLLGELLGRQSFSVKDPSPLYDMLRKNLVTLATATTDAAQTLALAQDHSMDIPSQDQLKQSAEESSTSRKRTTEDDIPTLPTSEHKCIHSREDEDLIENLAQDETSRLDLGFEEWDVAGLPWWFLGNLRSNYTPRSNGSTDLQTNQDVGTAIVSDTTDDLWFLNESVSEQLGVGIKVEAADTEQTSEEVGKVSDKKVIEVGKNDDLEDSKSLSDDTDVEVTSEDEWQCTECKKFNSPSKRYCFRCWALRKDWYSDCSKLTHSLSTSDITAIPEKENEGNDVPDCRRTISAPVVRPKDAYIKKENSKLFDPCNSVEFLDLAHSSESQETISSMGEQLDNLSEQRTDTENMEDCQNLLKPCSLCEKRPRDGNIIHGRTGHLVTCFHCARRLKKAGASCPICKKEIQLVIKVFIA
Sequence of Protein Mdm4 (Homo sapiens) + E3 ubiquitin-protein ligase Mdm2 (Homo sapiens) (Q00987 whole entry, looked up): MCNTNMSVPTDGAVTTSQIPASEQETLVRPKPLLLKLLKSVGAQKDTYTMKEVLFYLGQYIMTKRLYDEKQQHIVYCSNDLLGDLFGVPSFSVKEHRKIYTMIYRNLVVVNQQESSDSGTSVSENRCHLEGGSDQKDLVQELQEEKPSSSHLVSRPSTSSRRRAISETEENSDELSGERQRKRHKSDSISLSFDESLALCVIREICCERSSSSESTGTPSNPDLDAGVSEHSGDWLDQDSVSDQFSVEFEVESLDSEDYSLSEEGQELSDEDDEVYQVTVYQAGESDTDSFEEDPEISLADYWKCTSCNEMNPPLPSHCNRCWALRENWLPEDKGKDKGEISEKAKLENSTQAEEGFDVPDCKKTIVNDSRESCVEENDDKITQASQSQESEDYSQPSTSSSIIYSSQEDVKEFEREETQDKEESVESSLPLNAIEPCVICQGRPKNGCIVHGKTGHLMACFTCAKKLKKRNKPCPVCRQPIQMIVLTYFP

inhibition, active:
CC(C)(C)CC(C)(C)NCC(O)COCCOc1ccc(Br)cc1 (stereo unspecified) 65.4%
COc1c(C)c2c(c(O)c1C/C=C(\C)CCC(=O)O)C(=O)OC2 97.1%
CCc1ccc(N(CC)c2ncnc3nc[nH]c23)cc1 63%
Nc1nonc1-c1nc2ccccc2n1Cc1ccc(F)cc1 53.7%
C=C(C)COc1ccc(-c2n[nH]c(C)c2-c2ccccc2)c(O)c1 53.7%
C=C(C)C(=O)O[C@H]1C/C(C)=C\C(=O)/C=C(\C)[C@H](O)[C@@H]2OC(=O)C(=C)[C@@H]21 95.4%
Cc1[nH]nc(-c2ccc(OCc3cnn(-c4ccccc4)c3)cc2O)c1Oc1ccc(Cl)cc1 68.4%
O=C(/C=C/Sc1ncn[nH]1)c1ccc(Cl)cc1 97.6%
O=C(/C(=C/c1cccc(Cl)c1)c1nc2ccccc2[nH]1)c1ccccc1 100%
Cc1ccccc1OCCOc1ccc([N+](=O)[O-])cc1/C=N/n1cnnc1 58.7%
O=C(COC(=O)/C=C/c1cn(-c2ccccc2)nc1-c1cccnc1)Nc1ccc(Cl)cc1Cl 61.3%
O=C(NC(=S)Nc1ccc2oc(=O)ccc2c1)c1ccc(-c2cccc(Cl)c2Cl)o1 80.7%
COc1ccc(CCn2c(=N)c(C(=O)NCC3CCCO3)cc3c(=O)n4cccc(C)c4nc32)cc1OC (stereo unspecified) 64.4%
Cc1nnnn1/C(=C\c1ccccc1)C(=O)OCC(=O)N1CC2(C)CC1CC(C)(C)C2 (stereo unspecified) 57.8%
Cc1ccc(NC(=S)NC(NC(=O)Cc2cccc3ccccc23)C(Cl)(Cl)Cl)cc1 (stereo unspecified) 79.8%
Oc1ccccc1N1CCN(c2ncnc3sc(-c4ccccc4)cc23)CC1 81.3%
CCc1ccc(CNC(=O)C2CCN(c3nnc(C)c4c(C)n(-c5ccc(C)cc5)nc34)CC2)cc1 89%
Cc1ccc(-c2cccc([C@H]3[C@@H]4C=CC[C@@H](C)[C@@H]4C(=O)N3Cc3ccccc3)c2)cc1 69.8%
CCCCCCCCn1c2c(c(=N)c3c1CCC3)CCCC2 87%
CCOc1ccc(C(C)=O)cc1COC(=O)c1cnc(Cl)c(Cl)c1 97.4%
COc1ccc(-c2cc(C3CCN(c4ncccc4[N+](=O)[O-])CC3)[nH]n2)cc1 56.4%

inhibition, inactive:
O=C(N/N=C/c1ccc(Cl)cc1)c1nc2ccc([N+](=O)[O-])cc2c(=O)[nH]1 6.69%
COc1nnc(-c2ccc(C)c(S(=O)(=O)N(C)C)c2)c2ccccc12 13.5%
Cc1cccc(C)c1NC(=O)CCS(=O)(=O)c1cccc2nsnc12 -1.39%
Brc1ccc(C2=CC(c3ccco3)n3ncnc3N2)cc1 (stereo unspecified) 11.6%
CCCCCCC12CCC(C(=O)O)(CC1)CC2 11.2%
Cc1cc2oc(=O)cc(CN3CCN(Cc4ccccc4)CC3)c2cc1C -23.1%
CCN1C(=O)[C@H]2[C@@H](c3ccc(-c4ccc(F)cc4)cc3)N[C@@](Cc3ccccc3)(C(=O)OC)[C@H]2C1=O 48%
Cn1c2ccccc2c(=O)c2c(=O)n(Cc3ccco3)c(COc3ccccc3)nc21 33.8%
Cc1ccccc1OCC(=O)Nc1ccc(S(=O)(=O)N2CCOCC2)cc1 -21.2%
CCCCNc1c(-c2ccc(OC)c(Sc3ccc(OC)cc3)c2)nc2ccc(Cl)cn12 41.1%
O=C(CNS(=O)(=O)c1cccc(C(F)(F)F)c1)Nc1ccccc1F -4.5%
Cn1c2c(c(=O)n(C)c1=O)C(c1cccc(F)c1)C(C#N)=C(N)O2 (stereo unspecified) -0.62%
CCOc1ccc2[nH]c(=O)c(CN(CCCO)S(=O)(=O)c3ccc(F)cc3)cc2c1 -3.41%
Cn1c(CC(=O)NNC(=O)c2ccccc2F)nc2ccccc21 8.1%
Cc1ccc(S(=O)(=O)c2c(COC(=O)c3cccc(Cl)c3)c(-c3ccccc3)nn2C)cc1 7.27%
COc1ccc(-c2[nH]ncc2CN(C)Cc2c(C)n[nH]c2C)c(OC)c1 15.3%
C=CCn1c(SCC(=O)NC)nnc1C12CC3CC(CC(C3)C1)C2 10.2%
CC(C)c1nc(CNC(=O)CC2C(=O)NCCN2Cc2ccoc2)cs1 (stereo unspecified) 17%
COC(=O)NC1(C(F)(F)F)NC(=O)N(C2CCCCC2)C1=O (stereo unspecified) -5.21%
OCCNCc1cccc(OCc2ccccc2Cl)c1 20.6%
Cc1ccc(OCCNC(=O)CN2C(=O)NC3(CCCC3)C2=O)cc1 15.5%
O=C(c1cccs1)N(Cc1cc2ccccc2[nH]c1=O)CC1CCCO1 (stereo unspecified) -37.5%
CN(CC(=O)NC(=O)Nc1ccccc1F)Cc1ccccc1 -18%
Cc1nnc(NCCO)c2ccccc12 -14%
CCN1C(=O)N[C@@H](CCc2ccccc2)C(C(=O)OC)=C1C 10.9%
CCOC(CNC(=O)C1CCN(S(=O)(=O)c2ccc3nc4c(c(C(=O)O)c3c2)CC(C)CC4)CC1)OCC (stereo unspecified) 14.5%
O=c1oc2ccccc2c(CNc2ccccc2)c1[N+](=O)[O-] 7.52%
C=CCOCCN(C)C1=NS(=O)(=O)c2ccccc21 5.66%
O=C(NCCc1ccccc1)C1CCN(S(=O)(=O)c2ccc(Br)s2)CC1 18.6%
COc1ccc(S(=O)(=O)N2CCOCC2)cc1NC(=O)CSc1cc(C)ccc1C 9.92%
O=C(Cc1ccc(-n2c(=O)[nH]c3ccccc3c2=O)cc1)N1CCN(c2cccc(Cl)c2)CC1 -17%
O=C1CC(Cc2ccc(Cl)cc2)C(=O)N1c1cc(Cl)ccn1 (stereo unspecified) -4.34%
COc1ccccc1C(=O)N1C(CC(=O)Nc2ccccc2C)C(=O)NC2CCCCC21 (stereo unspecified) 10.2%
O=C(Nc1ccc(OC(F)(F)F)cc1)c1ccc2c(c1)no[n+]2[O-] 19%
COc1ccc(-c2cc(C(=O)N/N=C/c3cccnc3)c3ccccc3n2)c(OC)c1 -12.7%
O=C(COc1ccc(Cl)cc1)Nc1ccc2oc(=O)ccc2c1 -1.06%
O=C(NCCC1=CCCCC1)c1ccc(-n2cncn2)cc1 -91.1%
Cc1nn(Cc2ccc(Cl)cc2)c(Cl)c1/C=N/NC(=O)c1cccnc1 -2.65%
CCOC(=O)N1CCN(C(=O)CSc2nc(=O)n3cccc(C)c3n2)CC1 -0.597%
CC(C)C1C2=C(CC(C)(C)CC2=O)ON1c1ccccc1 (stereo unspecified) 16.1%
CCN1CCN(c2ccc(S(=O)(=O)N3CCCCC3)cc2NC(=O)c2cccc(NC(C)=O)c2)CC1 12%
Cc1ccc(C)c(C(=O)N2CCC(n3nccc3NC(=O)C3CC3)CC2)c1 13.7%
Cc1ccc(N2C(=O)CC(Sc3ncn[nH]3)C2=O)cc1 (stereo unspecified) 7.7%
COc1ccc(OCC(=O)Nc2ccc(NC(=O)c3ccco3)c(C)c2)cc1 -0.739%
Cc1nn(C)c(Cl)c1CN1CCC(n2nccc2NC(=O)C2CCCC2)CC1 12.6%
CCN(CC)C(=O)Cn1cc(S(=O)(=O)CC(=O)NCc2ccc3c(c2)OCO3)c2ccccc21 15.5%
CC[C@]1(C(=O)OC)[C@H]2C(=O)N(C)C(=O)[C@H]2[C@H]2CN(C)C(=NCc3ccccc3)N21 15.5%
O=C(Nc1cccnc1)c1ccc(Cl)c([N+](=O)[O-])c1 -11.2%
CC1CCN(C(=O)/C(=C\c2ccccc2F)NC(=O)c2ccccc2)CC1 8.33%
O=C(Nc1ccc(N2C(=O)c3cccc4cccc(c34)C2=O)cc1)c1ccc(N2CCCCC2)c([N+](=O)[O-])c1 -6.66%
Cc1cc(C)c2nc(N(CCN(C)C)C(=O)/C=C/c3cccs3)sc2c1 47.5%
C/C(=N/OC(=O)c1ccc(Br)cc1)c1ccc(C)cc1 5.85%
Cc1cc(C(=O)N/N=C/c2ccccn2)c2ccccc2n1 -15.6%
COc1ccc(NC(=O)NN2CCN(C)CC2)c(OC)c1 0.742%
CN1C(=O)/C(=C/c2ccco2)SC1=Nc1cccc(C(=O)O)c1 -14.1%
Cc1c(C=O)c2ccccc2n1CCOc1ccccc1 11.3%
CCC/C(O)=C1\C(=O)CC(C)(C)CC1=Nc1ccccc1OC 17.5%
Cc1cccc(NC(=O)c2ccc(S(=O)(=O)N(C)CC3CCCO3)cc2)c1C (stereo unspecified) 17.9%
CCCCCNC(=O)C1c2ccccc2Oc2ccccc21 -5.28%
CC(=O)c1ccc2c(c1)c1ccccc1n2CC(C)C 47.4%
O=C(CCN1C(=O)c2ccccc2C1=O)NNC(=O)c1ccc(Cl)cc1Cl -2.94%
Brc1cnc(N2CCCC2)nc1N1CCCCC1 -7.46%
COc1cc(/C=N/NC(=O)c2cc(-c3ccccc3C)nc3ccccc23)cc(OC)c1O -4.47%
COc1ccc(CNc2ncnc3ccccc23)cc1 21.5%
Cn1nnnc1-c1cc(Cl)cc(Cl)c1 16.3%
CCCCn1nc(C(=O)Nc2cccc(C(=O)NC3CC3)c2)c2ccccc2c1=O -19.3%
O=C(NC1CCCC1)C1CCN(C(=O)Nc2cccc(Cl)c2)CC1 -30.9%
CC(=O)N1CCN(C(=O)Nc2cccc(C(F)(F)F)c2)CC1 -7.17%
COc1ccc(-c2n[nH]c(C)c2-c2ccccc2OC)c(O)c1 38.6%
C/C(=N\Nc1ccc([N+](=O)[O-])cc1)c1ccc(-n2nncc2C(C)(C)C)cc1 22.2%
